Assay outcomes from PubChem BioAssay.
Chronic BCR inh: blocks chronic active B-cell receptor signaling. AID 493014. Potency, µM (series often up to 46.1 µM), inactives show top-dose activity change, negative = inhibition, actives largely listed as inhibitors. actives 0.05% (n = 340,000). ABC-DLBCL IkBa-CBG/CBR reporter, luminescence ratio, 4 h; active = well fitted inhibition curve with a large enough effect in the signal ratio, with a control signal flat, not every such curve was filed as active; inconclusive = small, poorly fitted or top-dose-only effect, or effect the other way, or a change in a side signal; the % refers to the signal ratio;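 note: potency is the fitted concentration of half-maximal effect; plate controls were basal doxycycline-induced cells for no effect and cells given 10 µM MG132 for full effect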
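Doxycycline induced both beetle luciferases in TMD8 lymphoma cells; IKK-driven degradation limits the IkappaBalpha-fused green signal, while red luminescence normalises for cell number and nonspecific effects. Compounds tested up to 46 uM, 4 hrs.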
IL1B secr inh: blocks inflammasome-driven IL-1 beta release | actives 4.7% (n = 360,000) | AID 743279 | THP-1 LPS/ATP IL-1B secretion, AlphaLISA, 16 h; active compounds read low | activity change, % at 57.5 µM; in the data active = activity change below about -50%; inconclusive = mostly about -30% to -49%; note: % is set by controls: 0 for no effect and ±100 for the full control effect
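Secreted IL-1B measured by AlphaLISA bead assay after 16 h compound exposure of THP-1 cells; compounds (final up to 57.5 uM) added 1 h before LPS (250 ng/mL) and ATP (1.25 mM) stimulation; lower signal means less secretion.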
DT40 TDP1 CPT: growth inhibition of DT40 Tdp1-/-;hTDP1 cells with camptothecin (screen for TDP1 inhibitors); chicken DT40 Tdp1-/-;hTDP1 cells + 20 nM CPT, ATP luminescence, 48 h; Potency, µM (series often up to 46.2 µM), inactives show at the highest dose activity change, negative = growth inhibition, hits mostly inhibitors; actives 12% (n = 420,000); AID 686979; note: potency is the fitted concentration of half-maximal effect; % is set by controls: 0 for no effect and ±100 for the full control effect; nearly all actives have a fitted effect of over 55% in size
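Cell growth measured by CellTiter-Glo luminescence after a minimum 48 h, 37 C compound exposure with 20 nM CPT in Tdp1-knockout DT40 cells stably expressing hTDP1, seeded 400/well; qHTS titration format.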
DT40 TDP1 no CPT: qHTS for Inhibitors of human tyrosyl-DNA phosphodiesterase 1 (TDP1): qHTS in cells in absence of CPT; Potency, µM (doses to about 46.2 µM), without a hit: top-dose activity change, negative = growth inhibition, hits mostly inhibitors; AID 686978, 2013; DT40 Tdp1-/- hTDP1 cells, no CPT, ATP luminescence, 48 h; actives 15% (n = 420,000); note: potency is the fitted concentration of half-maximal effect; % is set by controls: 0 for no effect and ±100 for the full control effect; nearly all actives have a fitted effect of over 55% in size
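DT40 Tdp1-/-;hTDP1 cells, no CPT (DMSO vehicle only), 400 cells/well; compounds pin-transferred; ≥48 hr, 37 °C; CellTiter-Glo 30 min RT dark, luminescence read.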
SW480 rerep: induces DNA re-replication in SW480 colon adenocarcinoma cells; actives 1.8% (n = 340,000); Potency, µM (titrated, usually from 46.1 µM), for the others: at the top dose re-replication activation, hits mostly activators; SW480 DNA re-replication, Hoechst DNA content imaging, 48 h; note: potency is the fitted concentration of half-maximal effect; % of control where 0% means no effect; nearly all actives have a fitted effect of over 55% in size
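Compounds, transferred as 23 nL by pin tool, were incubated with cells for 48 hr; DNA content per nucleus was then quantified by Hoechst staining and fluorescence plate imaging.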
MCF10A rereplic: induces DNA re-replication in MCF 10a normal breast cells; MCF 10A DNA re-replication, Hoechst nuclear intensity, 48 h; Potency, µM (highest dose often 46.1 µM), inactives show top-dose activity, positive = re-replication, hits mostly activators; actives 2.9% (n = 350,000); AID 624296; note: potency is the fitted concentration of half-maximal effect; % of control where 0% means no effect; nearly all actives have a fitted effect of over 50% in size
Active calls of the source: *; u = inconclusive; x = not tested or not shown; [ ] = remark or other dose. An excerpt weighted towards active compounds, which were near 19% of everything screened. Unless noted, calls come from the whole dose curve; as a rule, active = well fitted curve in the direction sought with a large enough effect; inconclusive = small, poorly fitted or top-dose-only effect, or another doubt; inactive = no such curve, though single readings can be large; an effect the other way counts as inactive or inconclusive.

SMILES	Chronic BCR inh	IL1B secr inh	DT40 TDP1 CPT	DT40 TDP1 no CPT	SW480 rerep	MCF10A rereplic
COC(=O)Cn1cnc2c(nnn2-c2ccc(F)cc2)c1=O	-13.7%	-3.9	2.5%	8.7%	-3.1%	1.4%
CC(=O)NC(C)(c1ccccc1)c1nc(-c2cccc(C(F)(F)F)c2)cs1 (stereo not drawn)	x	-25.9	u	14.6µM*	x	x
COc1ccc(NC(=S)N(CCCN2CCCC2)Cc2ccco2)cc1	-18.9%	-5.3	1.8%	-4.9%	2.6%	0.0%
O=C1c2cnc3nc(SCc4ccccc4)nn3c2CC2c3ccccc3CCN12 (stereo not drawn)	10.9%	0.0	u	18.4µM*	4.11µM*	2.31µM*
Cc1cccc(C)c1NC(=O)CSc1nc(C2CC2)nc2ccccc12	-19.9%	-19.1	-16.4%	u	-1.8%	-1.6%
N#CCCN(CCCN1CCOCC1)CN1C(=O)c2ccccc2C1=O	x	0.0	3.6%	u	x	x
CCOC(=O)c1c(-c2ccc(F)cc2)csc1NC(=O)CCN1CCOCC1	-0.3%	6.6	u	20.6µM*	1.4%	14.0%
CC(=O)C(Sc1nc(N(C)C)nc(N(C)C)n1)C(=O)Nc1ccccc1 (stereo not drawn)	u	25.5	16.5%	-18.5%	-17.8%	-11.6%
Cc1ccc(OCC(=O)Nc2ccc3nc(SCCOc4ccccc4)sc3c2)cc1	x	x	u	10.3µM*	x	x
Cc1ccc(-n2c(O)c(C=NC3CCS(=O)(=O)C3)c3ccccc3c2=O)cc1C (stereo not drawn)	19.4%	u	10.3µM*	18.4µM*	1.5%	3.2%
CCCCn1nnnc1C(c1cc2ccccc2o1)N1CCCCC1 (stereo not drawn)	x	-8.2	u	u	x	x
C=CCOc1ccc(/C=N/NC(=O)c2cc3c(OC)cc(OC)cc3[nH]2)cc1	u	-17.9	u	25.9µM*	-5.0%	11.5%
Cc1ccc(S(=O)(=O)CCN2CCC(n3cccc3)CC2)cc1	9.1%	-59.5*	10.2%	-11.2%	-26.0%	-2.5%
COCCCN(C(=S)Nc1cc(Cl)cc(Cl)c1)C(C)c1ccncc1 (stereo not drawn)	-16.0%	-68.1*	u	u	-2.2%	u
CC(C)c1ccc(S(=O)(=O)c2nnn3c2nc(N2CCCCC2)c2ccccc23)cc1	2.5%	-3.6	-26.0%	u	-2.9%	-0.2%
CCOC(=O)c1c(C)oc2nc(C)nc(NCc3ccc(OC)cc3OC)c12	x	x	u	13µM*	x	x
CCc1ccc(-n2c(C)cc(/C=N/NC(=O)c3ccncc3)c2C)cc1	-9.9%	6.3	13µM*	u	-10.6%	8.9%
Cc1ccc(N2C(=O)CS(=O)(=O)C23C(=O)N(Cc2ccccc2F)c2ccccc23)cc1Cl (stereo not drawn)	x	x	14.6µM*	u	x	x
COCCCNC(=O)C1CCCN(c2ncnc3onc(C)c23)C1 (stereo not drawn)	x	x	18.4µM*	u	x	x
NNC(=O)c1cccn(Cc2cccc(C(F)(F)F)c2)c1=O	u	-1.8	14.6µM*	u	u	u
NC(COCc1ccccc1)c1csc(Nc2ccc(C(=O)NCCO)cc2)n1 (stereo not drawn)	x	0.5	u	u	x	x
Cc1cccc(CSc2nc3c(c(=O)[nH]2)C(c2cccc(O)c2)CC(=O)N3)c1 (stereo not drawn)	x	x	u	-52.3%	x	x
Cc1ccc(C)c(Cn2c3ccccc3c3cnn(CC(=O)NCCN4CCOCC4)c(=O)c32)c1	5.3%	-25.0	16.4µM*	18.4µM*	-22.7%	6.0%
CCOc1ccc(NC(=O)C2Cc3ccccc3N2C(=O)c2ccccc2)cc1 (stereo not drawn)	x	x	23.1µM*	20.6µM*	x	x
Cn1c(NC(=O)C[n+]2cc(-c3ccc(Cl)c(Cl)c3)n3c2CCC3)cc(=O)n(C)c1=O	-0.2%	-16.2	-17.5%	u	1.2%	1.1%
SMILES	Chronic BCR inh	IL1B secr inh	DT40 TDP1 CPT	DT40 TDP1 no CPT	SW480 rerep	MCF10A rereplic
Cc1ccc(CN(Cc2ccco2)C(=O)c2ccccc2Cl)o1	x	x	23.1µM*	u	x	x
CCN(CC)CCN1C(=O)C(=O)/C(=C(/O)c2ccc(S(=O)(=O)N3CCOCC3)cc2)C1c1ccc(C)cc1 (stereo not drawn)	0.5%	4.5	3.9%	0.3%	-28.0%	1.5%
CC[n+]1c(/C=C(\C)Nc2ccccc2)sc2ccccc21	-8.0%	-80.2*	10.3µM*	18.4µM*	-7.2%	12.1%
CC1CCc2nc3ccc(S(=O)(=O)N4CCC(C(=O)NC(C)c5ccccc5)CC4)cc3c(C(=O)O)c2C1 (stereo not drawn)	0.0%	36.2	6.0%	15.7%	-1.1%	-1.5%
COc1cc(C2Nc3cccc4cccc(c34)N2)cc(OC)c1OC(C)=O	0.4%	-20.4	u	23.1µM*	-7.3%	-9.0%
CC1SC(=S)N(c2ccc(N(C)C)cc2)C1=O (stereo not drawn)	-19.3%	-7.8	u	-20.2%	3.4%	1.6%
C/C=C1\[C@H]2C=C(C)C[C@]1(N)c1ccc(=O)[nH]c1C2	x	x	-3.8%	-2.6%	x	x
Cc1nc(CS(=O)(=O)c2ccccc2)cc(N2CCOCC2)n1	-3.1%	46.0	9.2µM*	9.2µM*	u	u
COC(=O)c1ccc(CNC(=O)COC(=O)/C=C/c2ccc(O)c(OC)c2)cc1	u	-68.1*	u	u	-4.5%	5.5%
CC(C)Oc1ccc(C(=O)OCC(=O)c2ccc[nH]2)cc1	-2.4%	17.2	3.4%	6.9%	-7.8%	-2.7%
COc1ccc(S(=O)(=O)N2CCC3(CC2)OCCN3S(=O)(=O)c2cccs2)cc1OC	-4.4%	-0.5	u	u	3.7%	3.6%
CCn1c(=O)c2cc(C(=O)NCCCN3CCN(C)CC3)sc2c2ccccc21	x	x	16.4µM*	u	x	x
